Source: PubChem BioAssay
TbREL1 primary: TbREL1 inhibition, primary screen; AID 1117264; inhibition, % at 9.66 µM; 89,000 compounds, 0.49% hits; TbREL1 RNA ligation, FRET fluorescence;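 active means inhibition above the mean inhibition across all screened compounds plus 3 SD, cut at about 11% in these data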;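 further: 0% = plate median of test wells and 100% = NSC42067 control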
Target sequence (P86926 whole entry, looked up): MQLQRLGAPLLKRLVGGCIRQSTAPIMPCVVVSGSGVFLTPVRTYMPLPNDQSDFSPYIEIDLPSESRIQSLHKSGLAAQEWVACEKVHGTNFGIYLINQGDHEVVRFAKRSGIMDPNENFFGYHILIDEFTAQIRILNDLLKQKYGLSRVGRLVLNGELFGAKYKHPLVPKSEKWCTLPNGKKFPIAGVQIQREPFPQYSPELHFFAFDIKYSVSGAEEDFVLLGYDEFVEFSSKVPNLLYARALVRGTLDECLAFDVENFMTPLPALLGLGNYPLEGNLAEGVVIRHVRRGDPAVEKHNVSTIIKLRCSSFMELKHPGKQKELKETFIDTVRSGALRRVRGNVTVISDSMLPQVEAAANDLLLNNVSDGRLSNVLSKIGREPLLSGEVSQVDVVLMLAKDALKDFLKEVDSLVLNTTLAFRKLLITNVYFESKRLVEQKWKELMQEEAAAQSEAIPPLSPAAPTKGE
TbREL1 confirm: TbREL1 inhibition, confirmation; shares compounds with TbREL1 primary; TbREL1 RNA ligation, FRET fluorescence; inhibition, % at 9.66 µM; 390 compounds, 37% hits; AID 1117282;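 active means mean inhibition across replicates above a set limit taken from the earlier primary screen, cut at about 11% in these data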;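 further: 0% = REL1 with substrate and DMSO and 100% = REL1 plus control inhibitor NSC42067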
* hit, by the source's call. The sample as a whole holds a higher share of hits than the screen did.

SMILES	TbREL1 primary	others
COC(=O)C1=C(C(=O)OC)[C@@]2([C@@H](Cc3ccc(C)cc3)Nc3ccccc3)C=C[C@@H]1O2	4
CN1CCN(CCOc2ccc(Cl)c(Cl)c2)CC1	7
Cc1cc(C)c2sc(N(CCN(C)C)C(=O)c3c(F)cccc3F)nc2c1	2
COC1=CC(=O)c2nc(Cl)ccc2C1=O	20*	TbREL1 confirm=30*
O=C(Nc1ccc(F)cc1)Nc1c(-c2ccc(F)cc2)nc2ncccn12	6
CCOc1ccc(CCNC(=O)c2ccc3[nH]ccc3c2)cc1OCC	0
O=C(NC1CCCCC1)C1CCCN(S(=O)(=O)c2cccc3cccnc23)C1 (stereo not drawn)	13*	TbREL1 confirm=6
Cc1ccc(CNC2CCC23CCC(c2ccccc2)CC3)o1 (stereo not drawn)	6
O=C(c1ccc([N+](=O)[O-])cc1)N1CCN(C(=O)c2cccnc2)CC1	-2
C[C@H]1[C@@H](NC(=O)c2ccc(C(C)(C)C)cc2)CC[C@@]23CCCN2C(=O)CCC[C@@H]13	6
O=C(COC(=O)c1ccc(Sc2ncn[nH]2)c([N+](=O)[O-])c1)Nc1ccc(Cl)c(Cl)c1	-2
COc1ccc(-c2cc(C(=O)NN=Cc3ccc(C)s3)[nH]n2)cc1	7
Cc1ccc(NC(=O)C2CCN(S(=O)(=O)c3ccc4[nH]c(=O)oc4c3)CC2)cc1F	-1
CC(=O)c1cccc(NC(=O)C2(C)Cc3c(-c4cccc(C(N)=O)c4)ccnc3O2)c1 (stereo not drawn)	3
COc1ccc(CNC(=O)O[C@H]2CC[C@@]34CCCN3C(=O)CCC[C@H]4C2)cc1OC	1
Cc1cccc(C)c1NC(=O)C1CCCN1S(=O)(=O)c1cccc2cccnc12 (stereo not drawn)	-2
Brc1ccc(Cn2nnc(-c3ccc(N4CCOCC4)cc3)n2)cc1	-1
O=C(O)CN1C(=O)SC(Nc2ccc(Cl)cc2)C1=O (stereo not drawn)	11*	TbREL1 confirm=6
COC(=O)CNC(=O)[C@H](Cc1ccccc1)NC1(C(=O)NCCc2c[nH]c3ccccc23)CCCCC1	-11
C[C@H]1[C@@H](NC(=O)c2ccc(C(F)(F)F)cc2)CC[C@@]23CCCN2C(=O)CCC[C@@H]13	5
O=C(Cc1cccs1)N/N=C/c1ccccn1	3
CCN=C1NC(c2ccc(F)cc2)C(C(=O)OC)=C(C)N1Cc1ccc(C(F)(F)F)cc1 (stereo not drawn)	4
CCNC(=O)C1(C)CCCN(Cc2cc3ccccc3o2)C1 (stereo not drawn)	-2
CCOc1ccccc1OCCN1CCC(Cc2ccccc2)CC1	2
COc1ccc(-n2c(COc3ccc(C)cc3)nnc2SCC(=O)Nc2ccc(S(=O)(=O)Nc3cc(C)nc(C)n3)cc2)cc1	-6
SMILES	TbREL1 primary	others
Cc1n[nH]c(=S)n(NC(=O)/C=C/C(=O)Nn2c(=S)[nH]nc(C)c2=O)c1=O	20*	TbREL1 confirm=15*
COc1cc(NC(=O)CSc2nc(C)cc(=O)[nH]2)cc(OC)c1	0
C#CCOCCOCCOCCNc1nc(N2CCN(C(=O)[C@H](CCCCN)n3cc([C@@H](N)C(C)CC)nn3)CC2)nc(N2CCN(C(=O)[C@H](CCCCN)n3cc([C@@H](N)C(C)CC)nn3)CC2)n1 (stereo partly drawn)	16*	TbREL1 confirm=17*
Cc1cc(-n2c(C)cc(C(=O)CSc3nncn3C(C)C)c2C)no1	-4
c1ccc2cc(Cn3ccc4ccc(-c5ccc6cc[nH]c6c5)cc43)ccc2c1	3
COc1ccc(Cn2ccc3ccc(-c4ccc5ccn(Cc6ccccc6F)c5c4)cc32)cc1	4
CCN(CC)C(=O)O[C@H]1CC[C@@]23CCCN2C(=O)CCC[C@H]3C1	7
O=C1CCC2(CCC(c3ccccc3)CC2)N1CC[C@@H](O)c1ccccc1 (stereo partly drawn)	-2
O=C(N/N=C/c1ccc(OC(=O)c2cccc(Br)c2)cc1)c1cccnc1	0
Cc1ccc(SCCC(=O)Nc2c(C)n(C)n(-c3ccccc3)c2=O)cc1	-1
N#CC1=C(N)n2c(s/c(=C\c3ccco3)c2=O)=C(C#N)C1c1ccco1 (stereo not drawn)	27*	TbREL1 confirm=8
CCOc1cccc2sc(N(CCCN(C)C)C(=O)c3ccc(S(=O)(=O)N4CCCCCC4)cc3)nc12	15*	TbREL1 confirm=8
CCCC1CCC2(CC1)CCC2OC(=O)Nc1cccc(C(F)(F)F)c1 (stereo not drawn)	12*	TbREL1 confirm=8
COCCN=C1S/C(=C\c2cc(C)n(-c3ccc(F)cc3F)c2C)C(=O)N1C	4
Cc1cc(NS(=O)(=O)c2ccc(NC(=O)CSc3nnc(-c4ccncc4)n3Cc3ccco3)cc2)nc(C)n1	35*	TbREL1 confirm=0
COc1ccc(-c2cnnc(N/N=C/c3ccc(OC)c(OC)c3)n2)cc1	11*	TbREL1 confirm=-2
O=C(NCC(c1ccccc1)c1ccccc1)[C@H](Cc1ccccc1)NC1(C(=O)NC2CCCCC2)CCC1	-3
C(C#CCCCCCCCCC[n+]1ccccc1)#CCCCCCCCCC[n+]1ccccc1	11*	TbREL1 confirm=24*
COc1cc(C=NN2CCN(C(c3ccccc3)c3ccccc3)CC2)cc(OC)c1OC(C)=O	5
C=CCNCCOCCOc1ccc(C)cc1Br	5
CCCC(C(=O)NCc1ccco1)N(CC1CCCO1)C(=O)CNS(=O)(=O)c1ccc(F)cc1 (stereo not drawn)	-2
O=C(C1CCN(S(=O)(=O)c2ccc3[nH]c(=O)oc3c2)CC1)N1CCCC1	5
C(=C\c1ccccc1)/CSc1nc2ncccc2[nH]1	0
C[C@H]1[C@@H](OC(=O)N2CCN(c3ccccc3)CC2)CC[C@@]23CCCN2C(=O)CCC[C@@H]13	-4
C=CCCC(=O)N[C@H]1CC[C@@]23CCCN2C(=O)CCC[C@H]3[C@H]1CCC	1
SMILES	TbREL1 primary	others
O=S(=O)(c1ccc(F)cc1)N1CCC(N2CCCCCC2)CC1	1
C#CCNC(=O)C[C@H]1C[C@@]2(C(=O)OC)C(=C[C@H](C(C)C)O[C@@H]2C2CC2)N(CCCCCCCC)C1=O	5
Cc1ccc(NC(=S)NNC(=O)CSc2nnc(-c3ccc(C)cc3)n2C2CCCCC2)cc1	-6
O=C1c2ccccc2C(=O)N1CCOc1ccccc1	0
CCOC(=O)C(CC)n1cnc2c(nnn2-c2ccc(C)cc2)c1=O (stereo not drawn)	19*	TbREL1 confirm=2
O=C(c1cccc(F)c1)N1CCCC(c2nc(-c3cccs3)no2)C1 (stereo not drawn)	0
COC(=O)c1ccc(Cn2ccc3ccc(-c4ccc5ccn(C(=O)c6cccc(OC)c6)c5c4)cc32)cc1	0
Cc1cc(C)cc(N(CC(=O)NC2CCC(C)CC2)S(=O)(=O)c2cccs2)c1 (stereo not drawn)	-1
CCCCCCCN1C=CC(=O)CC1	-4
O=C(C1CCCN(S(=O)(=O)c2cc(Cl)ccc2Cl)C1)N1CCCCCC1 (stereo not drawn)	-1
Cc1c(NC(=O)C2CCCN(S(=O)(=O)c3cccc4ccccc34)C2)c(=O)n(-c2ccccc2)n1C (stereo not drawn)	-2
CCN1C(=NCc2cc(OC)c(OC)c(OC)c2)N[C@@H](c2cccc(C(F)(F)F)c2)C(C(=O)OC)=C1C	0
O=C1NC[C@@H](Cc2ccc(O)cc2)N(CCc2cccc3ccccc23)C1=O	-3
O=C(NCc1ccccc1CN1CCCC1)c1cc2cc(Cl)ccc2o1	12*	TbREL1 confirm=4
OC(c1ccccc1)(c1ccccc1)C1CCN(CCCOc2ccc(Cl)cc2)CC1	9
